Results reported in the supplement of paper PMC12645437, “Orthogonal IMiD-Degron Pairs Induce Selective Protein Degradation in Cells” (ACS Chemical Biology, 2025).
The full ranking holds about 8,300 sequences; the median of “log2 fold change of degron read counts, EGFP-low vs EGFP+ sorted cells (limma voom), compound-induced degradation” is about -1.1, and the highest 2% start at about 3.2. Shown is part of a subset that was picked to be rich in the highest values.

T1: CRBN, Q96SW2
T1 chain: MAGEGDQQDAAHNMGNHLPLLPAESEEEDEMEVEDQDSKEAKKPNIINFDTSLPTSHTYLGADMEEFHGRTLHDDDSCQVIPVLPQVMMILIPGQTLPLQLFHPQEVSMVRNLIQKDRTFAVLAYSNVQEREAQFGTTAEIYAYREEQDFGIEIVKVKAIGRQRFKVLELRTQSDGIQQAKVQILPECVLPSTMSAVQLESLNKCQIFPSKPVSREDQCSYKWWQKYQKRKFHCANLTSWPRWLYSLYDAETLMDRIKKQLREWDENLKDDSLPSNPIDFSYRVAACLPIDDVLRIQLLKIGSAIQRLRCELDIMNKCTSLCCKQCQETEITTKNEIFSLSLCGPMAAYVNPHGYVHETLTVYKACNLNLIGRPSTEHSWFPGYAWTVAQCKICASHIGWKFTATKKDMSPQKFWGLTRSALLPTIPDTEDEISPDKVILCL


Biological target: T1, CRBN, Q96SW2
Assay: log2 fold change of degron read counts, EGFP-low vs EGFP+ sorted cells (limma voom), compound-induced degradation; higher = more compound-induced degradation of the degron-EGFP fusion; degrons are variants of IKZF1/3 zinc finger 2; compound dose not given here
Conditions: Jurkat, 18 h
[1] = compound: compound 19 (5-tert-butyl-thalidomide)
[2] = compound: compound 22 (5-morpholino-thalidomide)
[3] = compound: compound 33 (diphenyl IMiD analogue)
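Also: pooled lentiviral library of zinc finger degron-EGFP fusions in mCherry-positive Jurkat cells, FACS-sorted after compound exposure, with degron abundance counted by next-generation sequencing.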

Sequence	log2 fold change of degron read counts [1]	log2 fold change of degron read counts [2]	log2 fold change of degron read counts [3]	log2 fold change of degron read counts (compound: thalidomide)
FICPICGHQFTQKGNLLRHIKL [46F_47I_49P_50I_52G_53H_54Q_55F_67L_, Q9UKT9]	-2.44	-2.12	-1.5	-1.12
FGCDVCGAMFTQKGNLLRHIKL [46F_47G_49D_50V_52G_53A_54M_55F_67L_, Q9UKT9]	0.868	-0.562	-0.229	-1.8
FTCPICGREFTQKGNLLRHIKL [46F_47T_49P_50I_52G_53R_54E_55F_67L_, Q9UKT9]	-1.73	-0.622	-0.517	0.583
FLCNQCGHMFTQKGNLLRHIKL [46F_47L_49N_50Q_52G_53H_54M_55F_67L_, Q9UKT9]	-2.55	-2.97	-3.4	-2.9
FKCEQCGAQFTQKGNLLRHIKL [46F_47K_49E_50Q_52G_53A_54Q_55F_67L_, Q9UKT9]	-2.76	-3.28	-3.17	-2.41
FSCPICGHEFTQKGNLLRHIKL [46F_47S_49P_50I_52G_53H_54E_55F_67L_, Q9UKT9]	-2.38	-3.52	-2.42	-2.6
LICNQCGFPCTQKGNLLRHIKL [46L_47I_49N_50Q_52G_53F_54P_55C_67L_, Q9UKT9]	-2.14	-2.53	-2.15	-1.65
FMCNICGAWFTQKGNLLRHIKL [46F_47M_49N_50I_52G_53A_54W_55F_67L_, Q9UKT9]	-1.88	-2.01	-0.0323	-1.08
FYCEICGAEFTQKGNLLRHIKL [46F_47Y_49E_50I_52G_53A_54E_55F_67L_, Q9UKT9]	3.55	3.26	2.06	0.377
FACEICGAEFTQKGNLLRHIKL [46F_47A_49E_50I_52G_53A_54E_55F_67L_, Q9UKT9]	2.52	1.11	-1.05	-0.214
FQCEICGAEFTQKGNLLRHIKL [46F_47Q_49E_50I_52G_53A_54E_55F_67L_, Q9UKT9]	1.15	1.54	1.73	3.53
FRCEICGAEFTQKGNLLRHIKL [46F_47R_49E_50I_52G_53A_54E_55F_67L_, Q9UKT9]	-0.6	-0.629	1.71	1.31
FNCEICGAEFTQKGNLLRHIKL [46F_47N_49E_50I_52G_53A_54E_55F_67L_, Q9UKT9]	1.62	-0.794	-0.586	-0.166
FCCEICGAEFTQKGNLLRHIKL [46F_47C_49E_50I_52G_53A_54E_55F_67L_, Q9UKT9]	1.77	1.26	0.921	1.54
FTCDVCGATFTQKGNLLRHIKL [46F_47T_49D_50V_52G_53A_54T_55F_67L_, Q9UKT9]	-1.33	0.301	0.357	0.358
FHCPICGRLFTQKGNLLRHIKL [46F_47H_49P_50I_52G_53R_54L_55F_67L_, Q9UKT9]	-0.285	-0.232	0.531	-0.155
FHCEICGAAFTQKGNLLRHIKL [46F_47H_49E_50I_52G_53A_54A_55F_67L_, Q9UKT9]	3.24	3	1.87	0.773
FWCEICGAAFTQKGNLLRHIKL [46F_47W_49E_50I_52G_53A_54A_55F_67L_, Q9UKT9]	3.77	3.83	2.67	1.57
FFCEICGAAFTQKGNLLRHIKL [46F_47F_49E_50I_52G_53A_54A_55F_67L_, Q9UKT9]	3.55	3.64	2.55	1.87
FRCEICGAAFTQKGNLLRHIKL [46F_47R_49E_50I_52G_53A_54A_55F_67L_, Q9UKT9]	2.72	2.37	2.62	2.49
FECEICGAAFTQKGNLLRHIKL [46F_47E_49E_50I_52G_53A_54A_55F_67L_, Q9UKT9]	2.86	-0.833	2.05	2.53
FGCEICGAAFTQKGNLLRHIKL [46F_47G_49E_50I_52G_53A_54A_55F_67L_, Q9UKT9]	3.04	2.59	2.15	1.39
FDCEICGAAFTQKGNLLRHIKL [46F_47D_49E_50I_52G_53A_54A_55F_67L_, Q9UKT9]	2.61	0.418	0.792	1.38
FACEICGAAFTQKGNLLRHIKL [46F_47A_49E_50I_52G_53A_54A_55F_67L_, Q9UKT9]	3.9	3.03	1.11	1.38
FMCEICGAAFTQKGNLLRHIKL [46F_47M_49E_50I_52G_53A_54A_55F_67L_, Q9UKT9]	2.64	2.45	3.19	2.46
FLCEICGAAFTQKGNLLRHIKL [46F_47L_49E_50I_52G_53A_54A_55F_67L_, Q9UKT9]	2.02	0.295	1.47	1.59
FACPICGALFTQKGNLLRHIKL [46F_47A_49P_50I_52G_53A_54L_55F_67L_, Q9UKT9]	1.68	-0.526	0.427	-0.353
FRCNICGAVFTQKGNLLRHIKL [46F_47R_49N_50I_52G_53A_54V_55F_67L_, Q9UKT9]	-1.72	-0.828	0.967	0.628
